Compounds with a hit are over-represented: about 19% of the library has one in this group of screens.
IL-1B inflam inh: qHTS for Inhibitors of Inflammasome Signaling: IL-1-beta AlphaLISA Primary Screen; THP-1 LPS/ATP IL-1B secretion, AlphaLISA, 16 h; stronger effect = lower value; activity change, % at 57.5 µM; hit rate 4.7% among 360,000; AID 743279, 2014; in the data active = activity change below about -50%; inconclusive = mostly about -30% to -49%
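Secreted IL-1B measured by AlphaLISA bead assay after 16 h compound exposure of THP-1 cells; compounds (final up to 57.5 uM) added 1 h before LPS (250 ng/mL) and ATP (1.25 mM) stimulation; lower signal means less secretion.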
HT1080NT lethal: qHTS for induction of synthetic lethality in tumor cells producing 2HG: qHTS for the HT-1080-NT fibrosarcoma cell line; HT-1080-NT fibrosarcoma viability, CellTiter-Glo ATP luminescence, 48 h; Potency, µM (titrated, usually from 46.1 µM), without a hit: top-dose activity, negative = less viability, hits mostly cytotoxic; hit rate 1.6% among 360,000; AID 686970, 2013;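 note: NT is the 2HG producing partner of a matched IDH1 knockdown line; potency is the fitted concentration of half-maximal effect; 0% = DMSO-treated cells and -100% = media-only wells without cells; nearly all actives have a fitted effect of over 55% in size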
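HT-1080-NT fibrosarcoma cells (2HG-overproducing), 750 cells/well in RPMI with 5% FBS, dosed after 2 h and incubated 48 h at 37C. CellTiter-Glo luminescence normalized to DMSO and no-cell wells; concentration-response curves fitted and classed.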
uPA surface inh: qHTS for Inhibitors of Cell Surface uPA Generation | cell surface uPA generation assay, qHTS | Potency, µM (highest dose often 38.3 µM), for the others: top-dose activity change, negative = inhibition, actives largely listed as inhibitors | hit rate 0.31% among 330,000 | AID 540303, 2011; active = well fitted inhibition curve with a large enough effect; inconclusive = small, poorly fitted or top-dose-only effect; inactive = no such curve, though single readings can be large or run the other way; tested in mouse RAW 264.7 cells; note: potency is the fitted concentration of half-maximal effect; nearly all actives have a fitted effect of over 55% in size
HT1080 IDH1KD tx: qHTS for induction of synthetic lethality in tumor cells producing 2HG: qHTS for the HT-1080-IDH1KD cell line | hit rate 2% among 360,000 | Potency, µM (top dose mostly 46.1 µM), for inactives: at the highest dose activity, negative = toxicity, hits mostly cytotoxic | HT-1080 IDH1 knockdown viability, ATP luminescence, 48 h;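 note: potency is the fitted concentration of half-maximal effect; 0% = DMSO wells and -100% = cell-free medium wells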
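In this qHTS, HT-1080 cells depleted of IDH1 are exposed for 48 h at 37 °C to compound titrations. Toxicity is scored from CellTiter-Glo luminescence, with DMSO as full viability and medium alone as none.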
DT40 TDP1 CPT: qHTS for Inhibitors of human tyrosyl-DNA phosphodiesterase 1 (TDP1): qHTS in cells in presence of CPT. Potency, µM (titrated, usually from 46.2 µM), for inactives: top-dose activity change, negative = growth inhibition, actives largely listed as inhibitors. hit rate 12% among 420,000. chicken DT40 Tdp1-/-;hTDP1 cells + 20 nM CPT, ATP luminescence, 48 h; note: potency is the fitted concentration of half-maximal effect; nearly all actives have a fitted effect of over 55% in size
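Chicken DT40 Tdp1-/- cells stably complemented with human TDP1 were seeded at 400 cells/well in medium containing 20 nM camptothecin, exposed to pin-transferred compounds, and grown at 37 °C for at least 48 hr. Viability was read as ATP luminescence.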
DT40 TDP1 no CPT: qHTS for Inhibitors of human tyrosyl-DNA phosphodiesterase 1 (TDP1): qHTS in cells in absence of CPT. DT40 Tdp1-/- hTDP1 cells, no CPT, ATP luminescence, 48 h. Potency, µM (doses to about 46.2 µM), without a hit: at the highest dose activity change, negative = growth inhibition, actives largely listed as inhibitors. hit rate 15% among 420,000. AID 686978, 2013; note: potency is the fitted concentration of half-maximal effect; nearly all actives have a fitted effect of over 55% in size
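Compound effects on proliferation are scored in DT40 Tdp1-/-;hTDP1 cells in the absence of CPT. ATP levels (CellTiter-Glo luminescence) are recorded after a ≥48 hr, 37 °C incubation.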
The depositor's hits bear a star; ? = inconclusive; nt = not tested or not shown; [ ] = another dose, or the depositor's remark. Unless noted, calls come from the whole dose curve; as a rule, active = well fitted curve in the direction sought with a large enough effect; inconclusive = small, poorly fitted or top-dose-only effect, or another doubt; inactive = no such curve, though single readings can be large; an effect the other way counts as inactive or inconclusive. Unless noted, % is set by controls: 0 for no effect and ±100 for the full control effect.

SMILES | IL-1B inflam inh | HT1080NT lethal | uPA surface inh | HT1080 IDH1KD tx | DT40 TDP1 CPT | DT40 TDP1 no CPT
O=[N+]([O-])c1cc2c(cc1Br)-c1ccccc1C2 | 36.7 | -1.0% | nt | -14.0% | -9.4% | 25.9µM*
COc1ccc(C2c3c(n(C)c4ccccc34)C(=O)N2CC(=O)Nc2ccc(F)cc2)cc1 (stereo not given) | nt | nt | nt | nt | -10.9% | -13.6%
C=C(C)CNC(=S)NNC(=O)c1ccco1 | -8.4 | 2µM* | 3.3% | ? | 1.6% | 0.5%
CN1C(=O)c2cccc3c(S(=O)(=O)N4CCCC4C(=O)O)ccc1c23 (stereo not given) | -5.4 | -3.6% | -4.0% | 8.0% | -18.9% | -15.3%
O=C(O)/C=C/C(=O)N1N=C(c2ccco2)CC1c1ccco1 (stereo not given) | -1.9 | 19.7% | -8.0% | 1.4% | -21.6% | -2.4%
CCN(CC)S(=O)(=O)c1ccc(N2CCN(S(=O)(=O)c3ccccc3C#N)CC2)nc1 | -4.3 | -7.0% | -13.1% | -6.3% | ? | ?
CCCn1c(SCC(=O)N2c3ccc(F)cc3CCC2C)nnc1-c1ccccn1 (stereo not given) | -10.8 | -0.5% | 1.1% | -0.4% | ? | 20.6µM*
CCN=C1S/C(=C\c2cn(CC)c3ccccc23)C(=O)N1CC | -26.4 | -18.0% | -4.0% | -17.3% | 23.1µM* | 10.3µM*
COc1ccc(C(=O)c2cn(Cc3ccccc3F)c3cc4c(cc3c2=O)OCCO4)cc1OC | nt | nt | nt | nt | ? | 20.6µM*
O=C(c1ccc(-c2nc3ccccc3s2)o1)N1CCN(c2ccccc2O)CC1 | 19.6 | -9.9% | 1.2% | 0.3% | 23.1µM* | 20.6µM*
Cc1ccc(C2=N/C(=C/N3CCOCC3)C(=O)O2)cc1 | -27.2 | 0.6% | 3.0% | 13.6% | -14.2% | -10.4%
O=C(c1ccc2c(=O)n(Cc3ccc(Cl)cc3)c(=S)[nH]c2c1)N1CCCC1 | 13.8 | 20.5% | -4.5% | 2.9% | -18.2% | ?
CCOc1ccc(CCNC(=O)CCc2c(C)nc3ncnn3c2C)cc1OCC | 23.0 | 3.0% | 1.9% | 6.8% | -23.3% | 2.2%
COc1cccc2[nH]c3c(N4CCC5(CC4)OCCO5)ncnc3c12 | -3.3 | 1.5% | -14.5% | -2.0% | ? | 23.1µM*
Clc1ccc2c(NCc3ccccn3)ncnc2c1 | 39.3 | 4.2% | 1.8% | -4.8%[9.24 µM] | ? | ?
Cc1ccc(Cl)cc1NC(=O)Cn1nc2c(cc1=O)CC(C)CC2 (stereo not given) | nt | nt | nt | nt | -16.9% | -33.3%
CCN(CC)S(=O)(=O)c1ccc(-n2c(=O)c(C(C)C)c(C)n2C)cc1 | 2.9 | 0.8% | 0.1% | 19.1% | -20.2% | ?
O=C(CN1C(=O)C(=O)c2ccccc21)c1ccccc1 | 12.1 | 1.0% | 1.5% | 9.3% | 18.4µM* | 4.11µM*
CN1CCN(C(=O)C[C@H]2C[C@H]3c4cc(NC(=O)NC5CCCCC5)ccc4O[C@H]3[C@@H](CO)O2)CC1 | -14.2 | -1.2% | nt | 11.8% | -3.3% | 9.8%
CC(=O)Oc1ccccc1C(=O)N(C1CCCCC1)C1CCCCC1 | 0.0 | -29.3% | -7.7% | -29.6% | 23.1µM* | 13µM*
Cc1cc2ccccc2n1CCNC(=O)C1CCCC1 | -12.0 | 16.2% | 7.1% | 14.2% | -3.3% | ?
COc1ccc(NC(=O)N2CCN(S(C)(=O)=O)CC2)cc1 | 8.4 | 15.0% | 2.4% | 1.8% | 23.1µM* | ?
C/C(=N/NC(=O)c1ccccn1)c1ccncc1 | -5.6 | 6.2% | -0.1% | 10.2% | -5.6% | -5.3%
COC(=O)c1c(NC(=O)CN2CCN(Cc3ccc4c(c3)OCO4)CC2)sc(C)c1C | -75.9* | ? | 1.7% | ? | ? | ?
C#CCOCCOCCOCCNc1nc(N2CCN(C(=O)[C@H](C(C)C)n3cc(CCO)nn3)CC2)nc(N2CCN(C(=O)[C@H]([C@@H](C)CC)n3cc(CCCCN)nn3)CC2)n1 | -5.7 | -4.1% | -8.2% | -1.6% | -1.5% | 6.2%

Bioassay records as filed in PubChem BioAssay.
